Data from PubChem BioAssay AID1645882 (National Center for Advancing Translational Sciences (NCATS), 2021).
“And” between values parts separate entries of the source, which are not always exact repeats. Equal values may be shown once. About 120 (0.75%) of roughly 16,000 compounds were called active. Where a call stands in place of a potency, no number is given. About 4% were inconclusive and are not listed. This is one part of a sample in which actives are shown more often than they occur. Calls come from the whole dose curve; as a rule, active = well fitted inhibition curve with a large enough effect; inconclusive = small, poorly fitted or top-dose-only effect; inactive = no such curve, though single readings can be large or run the other way. The source holds several records for some structures; these can differ, active in one and inactive in another. *1 amine or outer side, *2 acyl side, *3 side chain or, on linkers, in order; H or OH if unused. Where a SMILES comes first, the peptide text is derived from it. Bridges are numbered along the chain shown (N, C = ends). [ ]: non-standard residue; d: D form. The star is where a group is joined. X6 = NC1=N[C@@H](O)C[C@H]([C@H](N[*:1])C(=O)[*:2])N1; ΔAla(3-NHCONH2) = NC(=O)NC=C(N)C(=O)O; β3hOrn = NCCC[C@H](N)CC(=O)*; Dap = NC[C@H](N)C(=O)O
Note: nearly all actives have a fitted effect of over 75% in size.
Potency is the fitted concentration of half-maximal effect.

These compounds were tested against Rap guanine nucleotide exchange factor 3 (Homo sapiens) (UniProt O95398) (assay: Validation qHTS for antagonist of cAMP-regulated guanine nucleotide exchange factor 3 (EPAC1)). Settings: EPAC1 Rap1B-BODIPY-GDP exchange, fluorescence; series mostly up to 150 µM.
Sequence of Rap guanine nucleotide exchange factor 3 (Homo sapiens) (O95398 whole entry, looked up): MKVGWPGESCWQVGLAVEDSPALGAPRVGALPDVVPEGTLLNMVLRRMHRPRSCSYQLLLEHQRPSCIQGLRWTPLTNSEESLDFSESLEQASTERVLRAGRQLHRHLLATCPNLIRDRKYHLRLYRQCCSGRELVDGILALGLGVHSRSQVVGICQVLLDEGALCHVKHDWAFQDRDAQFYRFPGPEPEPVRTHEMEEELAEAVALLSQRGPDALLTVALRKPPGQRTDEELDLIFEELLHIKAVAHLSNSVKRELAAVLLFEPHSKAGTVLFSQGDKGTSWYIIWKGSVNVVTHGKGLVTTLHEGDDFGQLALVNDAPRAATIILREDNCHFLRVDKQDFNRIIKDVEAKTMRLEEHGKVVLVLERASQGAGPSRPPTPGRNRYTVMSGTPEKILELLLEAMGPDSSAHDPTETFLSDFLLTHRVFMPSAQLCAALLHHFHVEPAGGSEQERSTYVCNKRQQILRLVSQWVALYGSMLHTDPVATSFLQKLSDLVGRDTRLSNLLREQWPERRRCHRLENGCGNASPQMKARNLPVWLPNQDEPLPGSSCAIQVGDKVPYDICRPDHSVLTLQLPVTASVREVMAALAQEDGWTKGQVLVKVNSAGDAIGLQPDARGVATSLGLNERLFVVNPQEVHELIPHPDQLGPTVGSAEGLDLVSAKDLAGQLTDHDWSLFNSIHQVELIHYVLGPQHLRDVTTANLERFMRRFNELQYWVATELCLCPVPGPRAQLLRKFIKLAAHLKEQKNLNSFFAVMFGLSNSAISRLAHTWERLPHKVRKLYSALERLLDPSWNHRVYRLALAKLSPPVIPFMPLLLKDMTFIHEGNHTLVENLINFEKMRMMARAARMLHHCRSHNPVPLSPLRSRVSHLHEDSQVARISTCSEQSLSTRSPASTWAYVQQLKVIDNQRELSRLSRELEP
Procedure, shortened: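 EPAC1 (100 nM) mixed with 250 nM RAP1B-BODIPY-GDP and 50 uM GDP; compounds in concentration series, 5 min at room temperature. Fluorescence (ex 480/em 540 nm) read every 5 min for 30 min; normalized to ATA control and DMSO.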
For `C=C1c2cccc(O)c2C(O)=C2C(=O)[C@]3(O)C(O)=C(C(N)=O)C(=O)C(N(C)C)C3C(O)C12` (stereo partly drawn), the Potency was “inactive”.
With `CN(C)c1ccc(/C=C/c2ccnc3c(-c4ccccc4)cccc23)cc1` the Potency was “inactive”.
In the case of `CCN1CCN(C(=O)c2sc3ncnc(NCC4CCCO4)c3c2C)CC1` (stereo not drawn), the Potency is reported as “inactive”.
For `CCOc1cc(OCC)c(C(=O)CCC(=O)O)cc1OCC`, the Potency was “inactive”.
`CC(C)c1ccc(CN2CCC3(CCC(CNC(=O)c4ccn(C)n4)O3)CC2)cc1` (stereo not drawn) was tested, and the Potency was “inactive”.
With `CN1CCN(CCCN2c3ccccc3Sc3ccccc32)CC1` the Potency was “inactive”.
`CCC(=O)c1c(O)cc(O)cc1O` was tested, and the Potency was “inactive”.
`COc1ccccc1CNc1nc(-c2ccc(N(C)C)cc2)nc2ccccc12` was tested, and the Potency was “inactive”.
In the case of `O=S(=O)(O)c1cc(N=C=S)ccc1/C=C/c1ccc(N=C=S)cc1S(=O)(=O)O`, the Potency is reported as 35.5 µM (active).
In the case of `CC(=O)OC1CCC2(C)C3=C(CCC2C1(C)C)[C@@]1(C)CCC(C(C)CCC=C(C)C)[C@@]1(C)CC3` (stereo partly drawn), the Potency is reported as “inactive”.
In the case of `CC(C)(C)OC(=O)NS(=O)(=O)NOCc1ccccc1`, the Potency is reported as “inactive”.
In the case of `Cc1ccc(C(=O)Nc2cccc(-c3nc(CNC(=O)c4ccc(F)cc4Cl)c(C)o3)c2)s1`, the Potency is reported as “inactive”.
With `CCC1CN(CCNC(=O)c2cc(C(C)C)nn2C)Cc2cc(OC)ccc2O1` (stereo not drawn) the Potency was “inactive”.
`C[N+](C)(CCCCCC[N+](C)(C)C1c2ccccc2-c2ccccc21)C1c2ccccc2-c2ccccc21` was tested, and the Potency was “inactive”.
With `Oc1ccc(Cl)cc1Sc1cc(Cl)ccc1O` the Potency was “inactive”.
`Nc1ccc(O)c(C(=O)O)c1` was tested, and the Potency was “inactive”.
In the case of `O=C(OC1Cc2c(O)cc(O)cc2OC1c1cc(O)c(O)c(O)c1-c1c(C2Oc3cc(O)cc(O)c3CC2OC(=O)c2cc(O)c(O)c(O)c2)cc(O)c(O)c1O)c1cc(O)c(O)c(O)c1` (stereo not drawn), the Potency is reported as 63.1 µM (active).
With `COC(=O)C[C@H]1c2ccccc2S(=O)(=O)N1Cc1ccc(OC)cc1` the Potency was “inactive”.
With `Cc1cc(NC(=O)Nc2ccc(N(C)C)cc2)c2cc(F)cc(F)c2n1` the Potency was “inactive”.
With `O=C(O)c1c2ccccc2cc2ccccc12` the Potency was “inactive”.
`CC(=O)Oc1c2c(c3c(c1CC=C(C)C)O[C@@]14C(=CC5CC1C(C)(C)OC4(C/C=C(\C)C(=O)O)C5=O)C3=O)OC(C)(CCC=C(C)C)C=C2` (stereo partly drawn) was tested, and the Potency was 89.1 µM (active).
With `Cc1ccccc1C(=O)NC(C)c1nnc2n1CCN(Cc1ccc(F)cc1)CC2` (stereo not drawn) the Potency was “inactive”.
`C[C@@H]1[C@H](c2ccccc2)OCCS(=O)(=O)N1Cc1ccccc1Br` was tested, and the Potency was “inactive”.
For `Nc1ccc(O)cc1`, the Potency was “inactive”.
With `Cc1c(C)c2c(c(C)c1O)CC[C@@](C)(CCC[C@H](C)CCC[C@H](C)CCCC(C)C)O2` the Potency was “inactive”.
In the case of `CO[C@H]1C=CO[C@@]2(C)Oc3c(C)c(O)c4c(O)c(cc(O)c4c3C2=O)NC(=O)/C(C)=C\C=C/[C@H](C)[C@H](O)[C@@H](C)[C@@H](O)[C@@H](C)[C@H](OC(C)=O)[C@@H]1C`, the Potency is reported as “inactive”.
`O=C(c1n[nH]c2c1CCCC2)N1CCOc2ccc(C(O)C3CCCCC3)cc2C1` (stereo not drawn) was tested, and the Potency was “inactive”.
With `O=C(NCC1CCC2(CCN(Cc3c[nH]c4ccccc34)CC2)O1)C1CCOCC1` (stereo not drawn) the Potency was “inactive”.
In the case of `COC(=O)C[C@](O)(CCCC(C)(C)O)C(=O)O[C@@H]1C(OC)=CC23CCCN2CCc2cc4c(cc2[C@H]13)OCO4` (stereo partly drawn), the Potency is reported as “inactive”.
`CCN1CCCC1CNC(=O)c1cnn(-c2ncc3c(n2)-c2ccc(OC)cc2CC3)c1C1CC1` (stereo not drawn) was tested, and the Potency was “inactive”.
With `O=c1c(O)c(-c2ccc(O)cc2O)oc2cc(O)cc(O)c12` the Potency was “inactive”.
For `N#C/C(=C\c1ccc(O)c(O)c1)C(=O)Nc1ccccc1`, the Potency was 79.4 µM (active) and inactive.
In the case of `Cc1cccc(C(=O)NCc2nc(-c3cccc(NC(=O)C4CCCN(C)C4)c3)oc2C)n1` (stereo not drawn), the Potency is reported as “inactive”.
With `CCCCCCCCCCCCCCCCSCC(COC)COP(=O)([O-])OCC[N+](C)(C)C` (stereo not drawn) the Potency was “inactive”.
With `COc1ccc(-n2c(=O)c(-c3ccc(F)cc3)nc3cnc(N4CCNCC4)nc32)cc1` the Potency was “inactive”.
In the case of `C=C1c2cccc(O)c2C(O)=C2C(=O)[C@]3(O)C(O)=C(C(N)=O)C(=O)[C@@H](N(C)C)[C@@H]3[C@@H](O)[C@H]12`, the Potency is reported as 31.6 µM (active).
For `CC(C)c1ccc2c(c1)CC[C@@H]1[C@@](C)(CN)CCC[C@]21C`, the Potency was “inactive”.
For `CCCc1c(OCCCOc2ccc(OCC(=O)O)cc2)ccc(CC=O)c1O`, the Potency was 100 µM (active).
For `O=C(O)c1cc2ccccc2c(Cc2c(O)c(C(=O)O)cc3ccccc23)c1O`, the Potency was 50.1 µM (active).
`Oc1ccc(CCNCCCCCCNCCc2ccccc2)cc1O` was tested, and the Potency was “inactive”.
In the case of `Cc1cc(C(C#N)c2ccc(Cl)cc2)c(Cl)cc1NC(=O)c1cc(I)cc(I)c1O` (stereo not drawn), the Potency is reported as 50.1 µM (active).
`NCCC[C@H](N)CC(=O)N[C@H]1CNC(=O)[C@H]([C@H]2C[C@H](O)N=C(N)N2)NC(=O)C(=CNC(N)=O)NC(=O)[C@H](CO)NC(=O)[C@H](CO)NC1=O` (β3hOrn-[Dap]SS[ΔAla(3-NHCONH2)][X6]; lactam 1-C) was tested, and the Potency was “inactive”.
For `CCOC(=O)/C=C/c1ccc2c(c1)S(=O)(=O)N(C1CCCC1)[C@H]2CC(=O)OCC`, the Potency was “inactive”.
In the case of `Cc1nc(NCc2cccc3c2OCO3)sc1-c1ccn(CC2CCCN(C)C2)n1` (stereo not drawn), the Potency is reported as “inactive”.
In the case of `COc1cc(O)c(C(=O)c2ccccc2)cc1S(=O)(=O)O`, the Potency is reported as “inactive”.
With `CN1CCN(CCCN2c3ccccc3Sc3ccc(Cl)cc32)CC1` the Potency was “inactive and 112 µM (active)”.
For `COc1ccc2c(c1)[C@@]1(C)CCC[C@](C)(CO)C1CC2` (stereo partly drawn), the Potency was “inactive”.
For `N#C/C(=C\c1ccc(O)c(O)c1)C(=O)NCCCCc1ccccc1`, the Potency was 100 µM (active).
`N#C/C(=C\c1ccc(O)c(O)c1)C(=O)NCc1ccccc1` was tested, and the Potency was “inactive”.
For `Cc1ccc(C(=O)N(Cc2cc3cc4c(cc3nc2N2CCOCC2)CCC4)CC2CCCO2)cc1` (stereo not drawn), the Potency was “inactive”.
With `COC(=O)c1ccc(CN2CCOc3ccc(C(O)c4cccnc4)cc3C2)cc1` (stereo not drawn) the Potency was “inactive”.
With `CO[C@H]1C=CO[C@@]2(C)Oc3c(C)c(O)c4c(O)c(c(C=NN5CCN(C)CC5)c(O)c4c3C2=O)NC(=O)C(C)=CC=C[C@H](C)[C@H](O)[C@@H](C)[C@@H](O)[C@@H](C)[C@H](OC(C)=O)[C@H]1C` the Potency was “inactive”.
`O=S(=O)(NCc1ccccc1)[C@@H]1CC2C=CC1C2` (stereo partly drawn) was tested, and the Potency was “inactive”.
